Assay results reported in the supplement of paper PMC13094657.
Where a name gives a salt, the structure may show the parent alone. ± gives the standard deviation of the averaged measurements.

Experiments:
MDA-MB-231 [1] = experiment: cell viability relative to vehicle unstimulated control (fraction); higher = more viable cells; settings: pre-treatment time: 18 h then 24 h IFNg/TNF
MDA-MB-231 [2] = experiment: kynurenine production, fold change vs DMSO IFNg/TNF control; higher = more kynurenine produced (less inhibition); settings: pre-treatment time: 18 h then 24 h IFNg/TNF
How it was run: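 After trichloroacetic acid and p-dimethylaminobenzaldehyde treatment, supernatants were read at 492 nm, with 0–100 μM standards. These came from MDA-MB-231 cells (7 × 10^4/well, 96-well plates) pre-treated 18 h with natural products in 0.1% DMSO and then exposed 24 h to IFNγ (1 U/ml) and TNF (6.25 ng/ml) at 37°C. Values for kynurenine production are fold changes over same-plate cytokine-stimulated vehicle wells, averaged over duplicate plates in the first screening round.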
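Wherever cell viability relative to vehicle unstimulated control is given: viability of the cells left after supernatant collection, read with Deep Blue dye added for 4 h, as absorbance at 570 nm minus 600 nm.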

SMILES	cell viability (MDA-MB-231 [1])	kynurenine production (MDA-MB-231 [2])
OCC1=C[C@@H](O)[C@@H]2C=CO[C@@H](O[C@@H]3O[C@H](CO)[C@@H](O)[C@H](O)[C@H]3O)[C@H]12 [Aucubin] (compound dose: 10 uM)	1.01 ± 0.02	0.87 ± 0.041
C[C@@H]1O[C@@H](O[C@H]2[C@H](OC(=O)[C@]34CCC(C)(C)C[C@H]3C3=CC[C@@H]5[C@@]6(C)C[C@H](O)[C@H](O[C@@H]7O[C@H](CO)[C@@H](O)[C@H](O)[C@H]7O)[C@@](C)(CO)[C@@H]6CC[C@@]5(C)[C@]3(C)C[C@H]4O)OC[C@H](O)[C@@H]2O)[C@H](O)[C@H](O)[C@H]1O[C@@H]1OC[C@@H](O)[C@H](O[C@@H]2OC[C@](O)(CO)[C@H]2O)[C@H]1O [Polygalacin D] (compound dose: 10 uM)	0.821 ± 0.05	0.382 ± 0.056
CC(=O)O[C@]12CCC(C(=O)O)=CC[C@]13CC[C@H]2[C@@](C)(/C=C/C=C(\C)C(=O)O)OC3=O [Pseudolaric Acid C2] (compound dose: 10 uM)	1.017 ± 0.0098	0.728 ± 0.017
O=c1ccn2c(n1)O[C@H]1[C@H](O)[C@@H](CO)O[C@H]12 [2,2'-Anhydrouridine] (compound dose: 10 uM)	0.906 ± 0.036	0.923 ± 0.092
CC(C)(O[C@@H]1O[C@H](CO)[C@@H](O)[C@H](O)[C@H]1O)[C@@H]1CC[C@](C)([C@H]2[C@@H](O)C[C@@]3(C)[C@@H]4C[C@H](O)[C@H]5C(C)(C)[C@@H](O[C@@H]6OC[C@@H](O)[C@H](O)[C@H]6O)CC[C@@]56C[C@@]46CC[C@]23C)O1 [Isoastragaloside IV] (compound dose: 10 uM)	0.924 ± 0.083	1.23 ± 0.33
C=C1C[C@@]23CC[C@H]4[C@@](C)(CCC[C@@]4(C)C(=O)O)[C@@H]2CC[C@@H]1C3 [Kaurenoic acid] (compound dose: 10 uM)	1.006 ± 0.0069	0.878 ± 0.12
C[C@@]12C[C@@]3(O)O[C@@H](O1)[C@]1(COC(=O)c4ccc(O)cc4)[C@@H]3C[C@]12O[C@@H]1O[C@H](CO)[C@@H](O)[C@H](O)[C@H]1O [Oxypaeoniflorin] (compound dose: 10 uM)	1.05 ± 0.069	0.916 ± 0.082
C[C@H]1[C@H](C)CC[C@]2(C(=O)O)CC[C@]3(C)C(=CC[C@@H]4[C@@]5(C)C[C@@H](O)[C@H](O)[C@@](C)(CO)[C@@H]5CC[C@]43C)[C@H]12 [Asiatic acid] (compound dose: 10 uM)	1.01 ± 0.018	0.85 ± 0.16
C/C=C(/C)C(=O)O[C@H]1[C@H](OC(C)=O)[C@@]2(CO)C(CC1(C)C)C1=CCC3[C@@]4(C)CCC(O[C@@H]5O[C@H](C(=O)O)[C@@H](O[C@@H]6O[C@H](CO)[C@@H](O)[C@H](O)[C@H]6O)[C@H](O)[C@H]5O[C@@H]5O[C@H](CO)[C@@H](O)[C@H](O)[C@H]5O)[C@](C)(CO)C4CC[C@@]3(C)[C@]1(C)C[C@H]2O.C/C=C(\C)C(=O)O[C@H]1[C@H](OC(C)=O)[C@@]2(CO)C(CC1(C)C)C1=CCC3[C@@]4(C)CCC(O[C@@H]5O[C@H](C(=O)O)[C@@H](O[C@@H]6O[C@H](CO)[C@@H](O)[C@H](O)[C@H]6O)[C@H](O)[C@H]5O[C@@H]5O[C@H](CO)[C@@H](O)[C@H](O)[C@H]5O)[C@](C)(CO)C4CC[C@@]3(C)[C@]1(C)C[C@H]2O (some centres not stated) [Escin] (compound dose: 10 uM)	0.911 ± 0.11	1.14 ± 0.1
CC12CCC(C1)C(C)(C)C2=O (single isomer, unassigned; (-)) [(-)-Fenchone] (compound dose: 10 uM)	1.121 ± 0.0077	0.955 ± 0.13
OC[C@H]1O[C@@H](O[C@@H]2OC=C[C@H]3[C@H](O)[C@@H]4O[C@]4(CO)[C@@H]23)[C@H](O)[C@@H](O)[C@@H]1O [Catalpol] (compound dose: 10 uM)	0.896 ± 0.28	0.704 ± 0.58
CC1=CCC2CC1C2(C)C (stereo not drawn) [(+)-α-pinene] (compound dose: 10 uM)	0.9918 ± 0.0024	0.97 ± 0.036
CC(=O)O[C@@H]1CC[C@@]2(C)[C@@H](CC[C@]3(C)[C@@H]2[C@H](O)C=C2[C@@H]4[C@@H](C)[C@H](C)CC[C@]4(C)CC[C@]23C)[C@@]1(C)C(=O)O [3-O-Acetyl-11-hydroxy-beta-boswellic acid] (compound dose: 10 uM)	0.8634 ± 0.0022	0.988 ± 0.083
CC(/C=C/C=C(\C)C(=O)O)=C\C=C\C=C(C)\C=C\C=C(/C)C(=O)O [Transcrocetin meglumine salt] (compound dose: 10 uM)	1.02 ± 0.038	0.737 ± 0.064
C/C1=C\[C@@H]2[C@H](CC/C(C)=C/CC(=O)/C(C)=C/CC1)C2(C)C [5-ketocasbene/9-ketocasbene] (compound dose: 10 uM)	1.155 ± 0.0076	1.03 ± 0.12
CC(=O)O[C@@H]1C[C@@]23C[C@@]24CC[C@H](O[C@@H]2OC[C@H](O)[C@H](O)[C@H]2O)C(C)(C)[C@@H]4CC[C@H]3[C@]2(C)[C@@H](O)[C@]34O[C@H](C[C@@H](C)[C@@H]3[C@@]12C)[C@@H](C(C)(C)O)O4 [Cimiracemoside D] (compound dose: 10 uM)	1.02 ± 0.086	1.16 ± 0.22

SMILES	cell viability (MDA-MB-231 [1])	kynurenine production (MDA-MB-231 [2])
C=C(C)[C@H]1C=C[C@@](C)(O)CC1 [cis-Isolimonenol] (compound dose: 10 uM)	0.972 ± 0.02	0.813 ± 0.11
C[C@@H]1CC[C@]2(C(=O)O)CC[C@]3(C)C(=CC[C@@H]4[C@@]5(C)C[C@@H](O)[C@@H](O)C(C)(C)[C@@H]5CC[C@]43C)[C@@H]2[C@]1(C)O [Euscaphic acid] (compound dose: 10 uM)	0.933 ± 0.02	0.804 ± 0.15
CC1(C)CC[C@]2(C(=O)O)CCC3=C([C@@H](CCl)C[C@@H]4[C@@]5(C)C[C@H](O)[C@H](O)[C@@](C)(C(=O)O)[C@@H]5CC[C@@]34C)[C@@H]2C1 [Tenuigenin] (compound dose: 10 uM)	0.983 ± 0.068	0.952 ± 0.2
C=C1C[C@@]23CC[C@H]4[C@@](C)(CCC[C@@]4(C)C(=O)O[C@@H]4O[C@H](CO)[C@@H](O)[C@H](O)[C@H]4O)[C@@H]2CC[C@]1(O[C@@H]1O[C@H](CO)[C@@H](O)[C@H](O)[C@H]1O[C@@H]1O[C@H](CO)[C@@H](O)[C@H](O)[C@H]1O)C3 [Stevioside] (compound dose: 10 uM)	1.05 ± 0.015	0.959 ± 0.14
CC(CCC(OC1OC(COC2OC(CO)C(O)C(O)C2O)C(O)C(O)C1OC1OC(CO)C(O)C(O)C1O)C(C)(C)O)C1CCC2(C)C3CC=C4C(CCC(OC5OC(COC6OC(CO)C(O)C(O)C6O)C(O)C(O)C5O)C4(C)C)C3(C)C(=O)CC12C (configuration not stated) [11-oxo-mogroside V] (compound dose: 10 uM)	1.1 ± 0.12	1.33 ± 0.053
C=C1CC[C@@H]2[C@](C)(COC(=O)CCC(=O)O)[C@H](OC(=O)CCC(=O)O)CC[C@@]2(C)[C@@H]1/C=C/C1=CCOC1=O [Dehydroandrographolide succinate] (compound dose: 10 uM)	0.898 ± 0.11	1.2 ± 0.089
CC(=O)O[C@@]12CO[C@@H]1C[C@H](O)[C@@]1(C)C(=O)[C@H](O)C3=C(C)[C@@H](OC(=O)[C@H](O)[C@@H](NC(=O)OC(C)(C)C)c4ccccc4)C[C@@](O)([C@@H](OC(=O)c4ccccc4)[C@H]21)C3(C)C [Docetaxel] (compound dose: 10 uM)	0.923 ± 0.067	0.758 ± 0.051
C[C@@H]1O[C@@H](O[C@H]2[C@H](O[C@H]3CC[C@@]4(C)[C@@H](CC[C@]5(C)[C@@H]4CC=C4[C@@H]6CC(C)(C)CC[C@]6(C(=O)O)CC[C@]45C)[C@]3(C)CO)OC[C@H](O)[C@@H]2O)[C@H](O)[C@H](O)[C@H]1O [alpha-Hederin] (compound dose: 10 uM)	0.932 ± 0.067	0.875 ± 0.14
C/C=C1\C(=O)C[C@H]2[C@@H]3CCC4=CC(=O)CC[C@]4(C)[C@H]3CC[C@]12C [Guggulsterone] (compound dose: 10 uM)	0.9378 ± 0.0046	0.324 ± 0.043
O=C(O)/C=C/c1ccccc1O [O-coumaric acid] (compound dose: 10 uM)	0.976 ± 0.097	0.9916 ± 0.006
C[C@H]1[C@H](C)CC[C@]2(C(=O)O)CC[C@]3(C)C(=CC[C@@H]4[C@@]5(C)C[C@@H](O)[C@H](O)C(C)(C)[C@@H]5CC[C@]43C)[C@H]12 [Corosolic acid] (compound dose: 10 uM)	1.07 ± 0.16	1.19 ± 0.13
CC(CC(=O)C[C@@H](C)[C@H]1CC(=O)[C@@]2(C)C3=C(C(=O)[C@@H](O)[C@]12C)[C@@]1(C)CC[C@H](O)C(C)(C)[C@@H]1C[C@@H]3O)C(=O)O (some centres not stated) [Ganoderic acid G] (compound dose: 10 uM)	1.1 ± 0.058	0.973 ± 0.16
CC(=O)O[C@H]1C(=O)[C@@]2(C)[C@H]([C@H](OC(=O)c3ccccc3)[C@]3(O)C[C@H](OC(=O)[C@H](O)[C@@H](NC(=O)c4ccccc4)c4ccccc4)C(C)=C1C3(C)C)[C@]1(OC(C)=O)CO[C@@H]1C[C@@H]2O [7-epi-Taxol] (compound dose: 10 uM)	0.791 ± 0.032	0.3 ± 0.026
C=C1C(=O)O[C@@H]2/C=C(\C)C[C@@H]3C=C(C[C@H](OC(=O)/C(C)=C\C)[C@@H]12)C(=O)O3 [Scabertopin] (compound dose: 10 uM)	0.873 ± 0.022	0.182 ± 0.087
CC1(C)CC[C@]2(C(=O)O)CC[C@]3(C)C(=CC[C@@H]4[C@@]5(C)CC[C@H](O[C@@H]6O[C@H](C(=O)O)[C@@H](O)[C@H](O)[C@H]6O)C(C)(C)[C@@H]5CC[C@]43C)[C@@H]2C1 [Calenduloside E] (compound dose: 10 uM)	1.07 ± 0.054	0.962 ± 0.087
